From PubChem
Most compounds without a hit are left out; they make up all but 1.6% or so of the library.
KCNQ2 pot = enhances the rat KCNQ2 potassium channel. O88943. CHO-K1 KCNQ2, FluxOR thallium flux fluorescence; hits give high values. B-score at 10 µM. 310,000 tested, 0.54% active;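 active = fluorescence ratio B-score at least 3 SD of library B-scores, with initial fluorescence B-score within 3 of them, cut at about 5.3 in these data; same plate scores as AID 2156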;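 note: B-score of peak minus minimum over baseline fluorescence ratio after K+ and Tl+ stimulus; positive B-score means potentiation of KCNQ2 with more thallium influx and brighter signal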
Target sequence (O88943 whole entry, looked up): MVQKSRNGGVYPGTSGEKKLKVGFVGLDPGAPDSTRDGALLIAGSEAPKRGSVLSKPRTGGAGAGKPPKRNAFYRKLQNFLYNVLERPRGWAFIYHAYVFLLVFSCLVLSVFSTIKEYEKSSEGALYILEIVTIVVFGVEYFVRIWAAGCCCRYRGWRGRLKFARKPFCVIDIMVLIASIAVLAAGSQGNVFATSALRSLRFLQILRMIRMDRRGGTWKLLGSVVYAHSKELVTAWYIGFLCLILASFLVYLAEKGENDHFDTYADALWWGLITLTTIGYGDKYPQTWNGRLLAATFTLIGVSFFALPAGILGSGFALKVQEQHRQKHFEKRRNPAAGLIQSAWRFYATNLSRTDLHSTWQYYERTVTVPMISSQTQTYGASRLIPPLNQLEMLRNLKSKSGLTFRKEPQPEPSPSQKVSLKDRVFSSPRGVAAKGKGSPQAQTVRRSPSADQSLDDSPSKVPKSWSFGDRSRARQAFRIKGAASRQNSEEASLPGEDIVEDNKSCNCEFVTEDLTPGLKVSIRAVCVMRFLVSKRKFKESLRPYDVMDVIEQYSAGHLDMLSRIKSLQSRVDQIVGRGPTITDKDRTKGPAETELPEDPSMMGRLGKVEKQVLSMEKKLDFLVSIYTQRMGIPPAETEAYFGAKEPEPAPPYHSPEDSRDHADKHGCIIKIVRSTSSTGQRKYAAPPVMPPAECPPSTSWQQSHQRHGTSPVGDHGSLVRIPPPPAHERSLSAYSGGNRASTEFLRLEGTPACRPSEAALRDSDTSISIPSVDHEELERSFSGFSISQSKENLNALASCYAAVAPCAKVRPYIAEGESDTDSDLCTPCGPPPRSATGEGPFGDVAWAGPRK
KCNQ2 inh = inhibitors of rat KCNQ2 potassium channel | O88943 | CHO-K1 KCNQ2, FluxOR thallium flux, 20 min; hits give low values | B-score at 10 µM | 310,000 tested, 1.1% active | AID 2156;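 active = fluorescence ratio B-score at most minus 3 library SDs, with starting brightness B-score within 2 library SDs, cut at about -5.5 in these data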
* = called active by the depositor.

O=C(c1ccc(F)cc1)C1CCN(S(=O)(=O)c2ccccc2)CC1 was read as KCNQ2 inh inactive.
`O=C(Cn1c(=O)n(Cc2ccco2)c(=O)c2c3c(sc21)CCCCC3)c1ccccc1` gave KCNQ2 pot -5.73 and KCNQ2 inh -5.73*.
O=C(CSc1nc2ccccc2s1)NC1CCCc2ccccc21 (stereo not drawn) was read as KCNQ2 inh inactive.
`O=C(Cc1c(F)cccc1Cl)N/N=C/c1cccnc1` gave KCNQ2 pot 0.01 and KCNQ2 inh inactive.
COc1ccc(-c2c[n+]3c4n2CCCCC4=C(c2ccccc2)C3)cc1 was read as KCNQ2 pot -6.15 and KCNQ2 inh -6.15*.
For C=CCn1c(CNc2ccc(C)cc2)nnc1SCC(=O)N/N=C/c1ccc(O)cc1 the results were KCNQ2 pot 0.4 and KCNQ2 inh inactive.
For CC1(C)SC(=S)N(/N=C/c2ccc(O)cc2)C1N(O)C(=O)Nc1ccc([N+](=O)[O-])cc1 (stereo not drawn) the results were KCNQ2 pot -7.55 and KCNQ2 inh -7.55*.
CC(=O)N1CCOc2ccc(S(=O)(=O)NCC3CCC(C(=O)Nc4ncccc4C)CC3)cc21 (stereo not drawn) was read as KCNQ2 inh inactive.
COc1cccc(CN(C)C(=O)c2cc(COc3c(F)cccc3F)on2)c1 was read as KCNQ2 inh inactive.
c1ccc(CCc2nn3c(C4COc5ccccc5O4)nnc3s2)cc1 (stereo not drawn) was read as KCNQ2 pot -6.14 and KCNQ2 inh -6.14*.
Screening CCn1c(COc2cccc(OC)c2)nnc1SCC(=O)Nc1ccccc1C(=O)OC returned KCNQ2 pot -5.71 and KCNQ2 inh -5.71*.
CC(C(=O)N1CCc2ccccc2C1)N1C(=O)c2ccccc2C1=O (stereo not drawn) was read as KCNQ2 pot 0.16 and KCNQ2 inh inactive.
`Cc1ccc(C(=O)N/C(=C/c2cccnc2)C(=O)N2CCCCCC2)cc1` gave KCNQ2 pot 0.77 and KCNQ2 inh inactive.
CCC(=O)Nc1ccc(NC(=O)CSc2nnc(-c3ccco3)n2CC)cc1 was read as KCNQ2 pot 0.52 and KCNQ2 inh inactive.
O=C(NCC1CCCC(CNC(=O)N2CCc3ccccc32)C1)N1CCc2ccccc21 (stereo not drawn) was read as KCNQ2 pot -5.78 and KCNQ2 inh -5.78*.
O=C(NCC(c1cccs1)N1CCOCC1)c1ccccc1NS(=O)(=O)c1ccc(Cl)c([N+](=O)[O-])c1 (stereo not drawn) was read as KCNQ2 pot -6.24 and KCNQ2 inh -6.24*.
O=[N+]([O-])c1cccc(/C=C/c2nc3ccc([N+](=O)[O-])cc3[nH]2)c1 was read as KCNQ2 pot -8.13 and KCNQ2 inh -8.13*.
Screening Cc1cc(C)c(NC(=O)Nc2ccccc2)c(Cl)c1 returned KCNQ2 pot 5.29* and KCNQ2 inh inactive.
For COc1ccc2ccc3c(c2c1)N=CC1(O3)N(C)c2ccccc2C1(C)C (stereo not drawn) the results were KCNQ2 pot -8.22 and KCNQ2 inh -8.22*.
Cn1c(O)c(N=Nc2ccccc2)c2ccccc21 was read as KCNQ2 pot 0.09 and KCNQ2 inh inactive.
`CC(C)Oc1ccc(C(CCNCc2ccc(O)cc2)c2ccccc2)cc1` (stereo not drawn) gave KCNQ2 inh inactive.
`Nc1cc(Cl)ccc1Nc1ccncc1` gave KCNQ2 inh inactive.
Screening C/C(=N\NC(=O)Cc1csc(N2CCOCC2)n1)c1ccc(Cl)c(Cl)c1 returned KCNQ2 inh inactive.
`Cc1ccc(/C=N/n2cnc3sc(C)c(C)c3c2=O)o1` gave KCNQ2 inh inactive.
For COc1ccc(/C=C/C(=O)N2CCCc3ccccc32)c(OC)c1 the results were KCNQ2 inh inactive.
`COc1ccc(NC(=O)c2cn(-c3ccccc3)nc2-c2ccncc2)cc1` gave KCNQ2 inh inactive.
O=C(C1=C[C@@H](c2ccc(Br)cc2)C[C@@H](OCc2ccc(CO)cc2)O1)N1CCN(Cc2ccc3c(c2)OCO3)CC1 was read as KCNQ2 pot -6.31 and KCNQ2 inh -6.31*.
CC(=O)c1cnc2nc(SCc3cccc(C)c3)nn2c1C was read as KCNQ2 pot 2.42 and KCNQ2 inh inactive.
`CCN1CCN(C(=O)c2cc(-c3cccnc3)nc3ccc(Br)cc23)CC1` gave KCNQ2 pot -8.31 and KCNQ2 inh -8.31*.
Screening Cc1ccc2nc3c(c(N)c2c1)CCN3C returned KCNQ2 pot 0.24 and KCNQ2 inh inactive.
For O=C(NNC(=O)c1ccccc1O)c1cc2ccccc2o1 the results were KCNQ2 inh inactive.
Screening CC1(C)CC(=O)C(C2=NC3(CCCCCC3)Cc3ccccc32)=C(O)C1 returned KCNQ2 pot -5.76 and KCNQ2 inh -5.76*.
For CCn1c2ccccc2c2cc(NC(=O)CN3CCCC3)ccc21 the results were KCNQ2 pot 3.37 and KCNQ2 inh inactive.
CC(=O)Nc1ccc(N2C(=O)c3ccc(C(=O)Nc4nnc(SCc5ccc(F)cc5)s4)cc3C2=O)cc1 was read as KCNQ2 inh inactive.
O=S(=O)(N/N=C/c1ccc(N2CCOCC2)cc1)c1ccc(Br)cc1 was read as KCNQ2 pot 1.78 and KCNQ2 inh inactive.
For CC12CCC(=O)N1C(C(=O)Nc1cccc(F)c1)CS2 (stereo not drawn) the results were KCNQ2 pot 0.11 and KCNQ2 inh inactive.
Screening CCOc1cc(CNc2ccc(O)cc2)cc(Br)c1OCc1ccccc1F returned KCNQ2 inh inactive.
`CCOC(=O)c1c(N)sc(C(N)=O)c1C` gave KCNQ2 inh inactive.
Screening CCN1CCN(S(=O)(=O)c2ccc(Cl)c(C(=O)Nc3ccccc3N3CCCCC3)c2)CC1 returned KCNQ2 pot -5.58 and KCNQ2 inh -5.58*.
For CCN(CC)CC(=O)Nc1sc(C)cc1C(=O)c1ccccc1 the results were KCNQ2 inh inactive.
For c1ccc(SCCCCNC2CCCC2)cc1 the results were KCNQ2 pot 1.17 and KCNQ2 inh inactive.
For Cc1c(CCOC(=O)C23CC4CC(CC(C)(C4)C2)C3)sc[n+]1CC(=O)c1ccccc1 the results were KCNQ2 pot -6.51 and KCNQ2 inh -6.51*.
Cc1ccc(S(=O)(=O)N2CCC(C(=O)OCC(=O)N(Cc3ccccc3)C(C)(C)C)CC2)cc1C was read as KCNQ2 pot -6.52 and KCNQ2 inh -6.52*.
For O=C(CNC(=O)c1ccccc1)OCC(=O)N1N=C(c2ccc(Cl)cc2)CC1c1ccco1 (stereo not drawn) the results were KCNQ2 inh inactive.
`O=C(NC(=S)N1CCc2ccccc21)c1ccccc1Br` gave KCNQ2 pot 13.9* and KCNQ2 inh inactive.
O=C1C(c2ccc(F)cc2)N(C2CCCCC2)C(=O)CN1C1CCCC1 (stereo not drawn) was read as KCNQ2 inh inactive.
For O=C(COC(=O)c1ccc2ccccc2n1)NCc1ccccc1 the results were KCNQ2 inh inactive.
CN(CC1CCCN(CCc2ccc(Cl)cc2)C1)C(=O)c1ccco1 (stereo not drawn) was read as KCNQ2 inh inactive.
For O=C(CSc1nc2c(oc3ccccc32)c(=O)n1CC1CCCO1)NCc1ccccc1 (stereo not drawn) the results were KCNQ2 pot 0.76 and KCNQ2 inh inactive.
Screening Cn1c(=O)c([N+](=O)[O-])c(NCCCn2ccnc2)c2ccccc21 returned KCNQ2 inh inactive.
